# Measurements published in PubChem BioAssay.
# Values joined by “and” are separate entries in the source; they are usually repeats but may differ in a detail not shown here. Equal entries are not always repeated. For some of these results: Results with a measured potency or affinity are listed apart. Active and inactive are the calls of the source. Unless noted, no rule for the calls is given here.
# Tests used:
# [1] = compounds altering circadian rhythm period length – cell-based, LOPAC library, luminescence reporter (AID 2774); settings: circadian reporter cells, at 7 µM, actives lie on both sides;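 also: values are relative to mean of DMSO wells on each plate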
# [2] = tested on: Hepatitis C virus NS3 helicase; assay: blockers of NS3h binding to ssDNA – biochemical, fluorescence polarization, LOPAC1280 library, primary screen (AID 687035; in the data active = inhibition above about 37%); settings: Purified HCV NS3 helicase, Cy5-dT15 ssDNA binding fluorescence polarization; stronger effect = higher value; concentration not given here
# [3] = compounds altering Cy5-DNA-NS3h complex signal – biochemical, LOPAC1280, artefact control for HCV NS3 helicase inhibitor project (AID 687037); settings: Cy5-DNA-NS3h complex fluorescence interference counterscreen
# [4] = tested on: Aerobactin synthetase IucA (Klebsiella pneumoniae); assay: inhibition of K. pneumoniae IucA enzyme – biochemical, Tocris library, absorbance (AID 1345561); settings: purified IucA enzyme assay, absorbance (OD) read-out; stronger effect = lower value; concentration not given here;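 also: 100% = enzyme without compound and 0% = no enzyme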
# [5] = tested on: Aerobactin synthetase IucA (Klebsiella pneumoniae, hypervirulent); assay: biochemical IucA inhibition screen of LOPAC library by absorbance (AID 1346212); settings: IucA enzyme assay, absorbance (OD) readout; stronger effect = lower value; concentration not given here;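 also: 100% = no compound wells and 0% = no enzyme wells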
# [6] = viability loss with induced miR-34 in A549 – imaging, A549 dox-inducible miR-34, nuclei and caspase counts, primary screen (AID 1347080;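 active = compounds whose cell count with miR-34 switched on is under 0.7 times the count with it off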); settings: A549 miR-34 inducible, Hoechst nuclei count, 48 h
# [7] = blockers of cellular phospholipid synthesis – cell-based, LOPAC library, screen 4, primary screen (AID 1347384); settings: animal cells, phospholipid biosynthesis inhibition screen; at 10 µM
# [8] = MELAS cybrid and Rieske KO viability enhancers – cell-based, MELAS cybrids, Rieske KO mouse fibroblasts, CellTiter-Glo, primary screen (AID 1508586;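 active = mean z-score across replicates of 1.96 or higher in either the MELAS or the Rieske mutant cell line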;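 also: z relative to plate mean and SD of compound and empty wells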); settings: low glucose
# [9] = galactose survival enhancers in mitochondrial complex I cybrids – cell-based, galactose medium, ATP luminescence, primary screen (AID 1645843;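 active = z-score of at least 1.8 in each of two replicates, scored against plate mean and spread of sample wells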;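 also: positive z means more ATP and so rescue of galactose-driven cybrid death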); settings: complex I mutant cybrid cells, 72 h, stronger effect = higher value
# [10] = EMT-state selective cytotoxicity in co-culture – imaging, PC-3E GFP, TEM4-18 mCherry, primary screen (AID 1345086;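 active = compounds killing one labelled cell type while sparing the other, by normalised counts and ratio limits, not self-fluorescent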;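 as to all read-outs here: cells exposed to compound for 72 h before imaging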;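 as to red/green cell ratio (normalised): normalised mesenchymal count divided by normalised epithelial count so high means epithelial killing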); settings: PC-3E GFP / TEM4-18 mCherry co-culture, imaging cell counts, at 1 µM; for red/green cell ratio (normalised): actives lie on both sides
# [11] = molecular target: Mitogen-activated protein kinase 7 (Homo sapiens) (UniProt Q13164); assay: Gal4-ERK5 driven luciferase induction – cell-based, HTS, primary screen (AID 1508626;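 active = luciferase signal above three times the same-plate solvent-only control wells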;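 also: luciferase driven by Gal4-ERK5 fusion binding five Gal4 sites before minimal TATA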); settings: HeLa Gal4-ERK5 transactivation, 18 h, at 5 µM, stronger effect = higher value
# [12] = P. berghei load reduction in hepatocytes – cell-based, HepG2, luciferase luminescence, HepG2 viability, primary screen (AID 624349; in the data active = parasite load remaining mostly below about 12%, no sharp cut-off; inactive = mostly above about 10%;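 also: 100% = mean of DMSO negative control wells on the same plate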); settings: P. berghei liver stage in HepG2, luciferase luminescence, concentration not given here; parasite load remaining: stronger effect = lower value; viability: measured here: HepG2 viability without parasites
# [13] = tested on: Aerobactin synthetase IucA (Klebsiella pneumoniae hvKP1); assay: IucA enzyme inhibition, primary screen, biochemical, Spectrum library (AID 1346200); settings: malachite green pyrophosphate, A620, at 8 µM, stronger effect = lower value;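 also: 100% = wells without compound and 0% = wells lacking enzyme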
# [14] = blockers of polyQ-driven CASP3 activation – cell-based (AID 1583); settings: polyglutamine-induced caspase-3 activation, cell assay; stronger effect = higher value;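 tested at 10 µM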
# [15] = yeast 75Q aggregation reduction – 75Q-TubU reporter (AID 1593); settings: Yeast 75Q polyglutamine aggregation reporter
# [16] = restoration of touch response, mutant HTT neurons – whole organism, C. elegans mechanosensory neurons, N-terminal huntingtin (AID 1599); settings: C. elegans polyQ-huntingtin mechanosensory neurons, stronger effect = higher value
# [17] = blockers of cytochrome c efflux from mitochondria – biochemical, purified mitochondria (AID 1603); settings: stronger effect = lower value;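 also: mouse liver mitochondria challenged with calcium chloride; signal normalized to the plate average as 100%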
# [18] = polyglutamine aggregate formation blockers (AID 1604); settings: polyglutamine-induced protein aggregation inhibition assay; stronger effect = higher value; tested at 2.5 µM
# [19] = glutamate transport activators, MN-1 cells, MN-1 cell line (AID 1612); settings: MN-1 motor neuron cells, stronger effect = higher value;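 also: tested at 1 µM final; 0% = mean of DMSO vehicle wells on each plate; positive means more glutamate uptake than control and negative means less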
# [20] = 75Q-TubH aggregate inhibition, S. cerevisiae, yeast (AID 1616); settings: S. cerevisiae 75Q-TubH polyglutamine aggregation suppression; stronger effect = higher value
# [21] = stronger effect = lower value, cell number ratio, induced over uninduced
# [22] = measured here: relative caspase fold change +Dox/-Dox
# [23] = measured here: total cells with miR-34 induction, stronger effect = lower value
# [24] = measured here: total cells without miR-34 induction
# [25] = MELAS cybrid survival, CellTiter-Glo 48 h, stronger effect = higher value
# [26] = Rieske KO mouse fibroblast survival, CellTiter-Glo 72 h
# [27] = measured here: epithelial PC-3E GFP cell survival
# [28] = measured here: mesenchymal TEM4-18 mCherry cell survival
# Chain of Mitogen-activated protein kinase 7 (Homo sapiens) (Q13164 whole entry, looked up, the tested form may be a part): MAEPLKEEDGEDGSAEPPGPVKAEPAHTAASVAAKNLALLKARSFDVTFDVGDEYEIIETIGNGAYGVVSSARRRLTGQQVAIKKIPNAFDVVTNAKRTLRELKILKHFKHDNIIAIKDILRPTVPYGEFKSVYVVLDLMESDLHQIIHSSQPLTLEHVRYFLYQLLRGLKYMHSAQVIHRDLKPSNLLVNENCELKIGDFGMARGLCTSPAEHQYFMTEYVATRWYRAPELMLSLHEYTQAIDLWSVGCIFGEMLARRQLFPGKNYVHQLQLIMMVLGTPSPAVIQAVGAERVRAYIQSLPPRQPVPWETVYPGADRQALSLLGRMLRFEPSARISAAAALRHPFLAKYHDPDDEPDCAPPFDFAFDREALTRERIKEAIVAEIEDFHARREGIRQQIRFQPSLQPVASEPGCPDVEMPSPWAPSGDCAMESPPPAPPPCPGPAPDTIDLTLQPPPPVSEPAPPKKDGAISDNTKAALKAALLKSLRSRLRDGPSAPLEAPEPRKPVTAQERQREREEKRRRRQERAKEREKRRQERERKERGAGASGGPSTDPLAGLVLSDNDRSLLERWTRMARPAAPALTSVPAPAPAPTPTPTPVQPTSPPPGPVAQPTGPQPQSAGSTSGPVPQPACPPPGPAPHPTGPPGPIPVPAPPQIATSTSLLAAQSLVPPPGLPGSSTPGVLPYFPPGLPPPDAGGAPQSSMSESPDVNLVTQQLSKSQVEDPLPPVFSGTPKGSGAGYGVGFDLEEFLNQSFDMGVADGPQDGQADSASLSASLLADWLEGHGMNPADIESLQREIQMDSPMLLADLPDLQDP
smiles,measurement,setting,value
CN1CCC(c2c[nH]c3ccc(O)cc23)CC1,period change,[1],-0.16 h (inactive)
same,inhibition,[2],-2% (inactive)
same,fluorescence ratio (interference),[3],1 (inactive)
same,remaining activity,[4],116% (inactive)
same,remaining activity,[5],119% (inactive)
same,fold change,[6]; stronger effect = lower value,1.01 (inactive)
same,fold change,[6]; [21],0.949 (inactive) and 0.908 (inactive)
same,fold change,[6]; [22],1.73 and 0.894 and 0.857
same,cell count,[6]; [23],10800 and 7640 and 9030
same,cell count,[6]; [24],10700 and 8050 and 9950
same,outcome,[7],inactive
same,z-score,[8]; [25],-0.212 (inactive)
same,z-score,[8]; [26],-0.062
same,z-score,[9],0.06 (inactive) and -0.325 (inactive)
COC(=O)[C@@H]1C[C@H](OC(C)=O)C(=O)[C@H]2[C@@]1(C)CC[C@H]1C(=O)O[C@H](c3ccoc3)C[C@]21C,red/green cell ratio (normalised),[10],1.04 (inactive)
same,normalised cell number,[10]; [27],0.84
same,normalised cell number,[10]; [28],0.87
same,luciferase signal,[11],52 AU (inactive)
C[C@]12N[C@H](Cc3ccccc31)c1ccccc12,period change,[1],0.055 h (inactive)
same,parasite load remaining,[12],44.8% (inactive) and 97.8% (inactive)
same,viability,[12],70.4% and 87.5%
same,inhibition,[2],-1% (inactive)
same,fluorescence ratio (interference),[3],1 (inactive)
same,remaining activity,[4],117% (inactive)
same,remaining activity,[5],89.7% (inactive)
same,fold change,[6]; stronger effect = lower value,1.14 (inactive) and 0.978 (inactive) and 0.959 (inactive)
same,fold change,[6]; [22],0.783 and 1.01 and 0.875
same,cell count,[6]; [23],10200 and 8980 and 9270
same,cell count,[6]; [24],8990 and 9190 and 9660
same,outcome,[7],inactive
same,z-score,[8]; [25],0.143 (inactive)
same,z-score,[8]; [26],0.47
same,z-score,[9],-0.205 (inactive) and 0.805 (inactive)
O=C(Cc1ccc(Cl)c(Cl)c1)N1CCCCC1CN1CCCC1 (centres undefined),period change,[1],-0.135 h (inactive)
same,inhibition,[2],-2% (inactive)
same,fluorescence ratio (interference),[3],0.9 (inactive)
same,remaining activity,[4],106% (inactive)
same,remaining activity,[5],90.2% (inactive)
same,fold change,[6]; stronger effect = lower value,1.01 (inactive) and 0.956 (inactive)
same,fold change,[6]; [22],1.27 and 0.734
same,cell count,[6]; [23],9780 and 8020
same,cell count,[6]; [24],9720 and 8380
same,outcome,[7],inactive
same,z-score,[9],0.175 (inactive) and -0.475 (inactive)
Cc1ccc(C[N+](C)(C)C)o1,remaining activity,[4],126% (inactive)
same,activity remaining,[13],106% (inactive)
same,fold change,[6]; [21],0.971 (inactive)
same,fold change,[6]; [22],0.883
same,cell count,[6]; [23],9440
same,cell count,[6]; [24],9720
same,luciferase signal,[11],100 AU (inactive)
same,z-score,[9],0.545 (inactive)
CCCN(CCC)C1Cc2cc(OC)c(OC)cc2C1,period change,[1],-0.045 h (inactive)
same,inhibition,[2],-2% (inactive)
same,fluorescence ratio (interference),[3],1 (inactive)
same,remaining activity,[4],120% (inactive)
same,remaining activity,[5],106% (inactive)
same,fold change,[6]; stronger effect = lower value,0.979 (inactive) and 0.907 (inactive)
same,fold change,[6]; [22],0.924 and 0.563
same,cell count,[6]; [23],9280 and 9110
same,cell count,[6]; [24],9480 and 10000
same,outcome,[7],inactive
same,z-score,[9],0.43 (inactive) and 0.01 (inactive)
O=C1CN=C(c2ccccc2Cl)c2cc([N+](=O)[O-])ccc2N1,inhibition,[14],12.9%
same,score,[15],0.89
same,rescue above control,[16],-2.29
same,cytochrome c release ratio,[17],0.98
same,inhibition of aggregation,[18],52.4%
same,glutamate uptake change,[19],-25.1%
same,aggregation suppression score,[20],0.77
same,parasite load remaining,[12],52.7% (inactive)
same,viability,[12],99.8%
same,red/green cell ratio (normalised),[10],1.15 (inactive)
same,normalised cell number,[10]; [27],0.93
same,normalised cell number,[10]; [28],1.07
same,fold change,[6]; stronger effect = lower value,0.845 (inactive)
same,fold change,[6]; [22],3.3
same,cell count,[6]; [23],10900
same,cell count,[6]; [24],12900
